High-throughput results as filed in PubChem.
In the library only some 12% were active in any assay of this set; here they are far more common.
JMJD2A Tudor inh: qHTS Assay for Inhibitors of JMJD2A-Tudor Domain; AlphaScreen JMJD2A-Tudor / H3K4me3 peptide binding; AID 504339, 2011; Potency, µM (titrated, usually from 114 µM), inactives show at the highest dose activity change, negative = inhibition, hits mostly inhibitors; actives 4.4% (n = 390,000); Lysine-specific demethylase 4A (Homo sapiens), O75164; further: on the % scale 0 is the no-effect control and ±100 the full control effect; nearly all actives have a fitted effect of over 50% in size
L3MBTL1 block: qHTS Assay for the Inhibitors of L3MBTL1; AID 485360, 2010; AlphaScreen L3MBTL1–H3K9me1 peptide binding; Potency, µM (series often up to 57.1 µM), without a hit: at the highest dose activity, negative = inhibition, usual class: inhibitors; actives 0.66% (n = 230,000); further: on the % scale 0 is the no-effect control and ±100 the full control effect; nearly all actives have a fitted effect of over 60% in size
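L3MBTL1 50 nM + b-AHA-H3(1-15)K9me1 75 nM, 30 min RT; compound added, 30 min RT; streptavidin donor/Ni-chelate acceptor beads 10 ug/mL each final, 30 min RT dark; AlphaScreen read.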
G9a inh: qHTS Assay for Inhibitors of Histone Lysine Methyltransferase G9a; Histone-lysine N-methyltransferase EHMT2 (Homo sapiens), Q96KQ7; G9a H3K9 monomethylation, AlphaScreen, 2 h; Potency, µM (titrated, usually from 102 µM), for inactives: at the top dose activity, negative = inhibition, actives largely listed as inhibitors; actives 8.8% (n = 350,000); further: on the % scale 0 is the no-effect control and ±100 the full control effect; nearly all actives have a fitted effect of over 75% in size
Target sequence (Q96KQ7 913-1193 limits assumed): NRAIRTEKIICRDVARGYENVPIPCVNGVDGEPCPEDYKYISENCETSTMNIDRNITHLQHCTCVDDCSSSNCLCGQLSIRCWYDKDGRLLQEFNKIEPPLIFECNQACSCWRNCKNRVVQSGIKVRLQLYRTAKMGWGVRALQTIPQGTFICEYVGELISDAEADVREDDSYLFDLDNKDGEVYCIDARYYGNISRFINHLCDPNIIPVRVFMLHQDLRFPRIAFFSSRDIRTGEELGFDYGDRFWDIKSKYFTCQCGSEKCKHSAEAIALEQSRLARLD
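G9a (20 nM) was preincubated 15 min with compound, then reacted 2 h at room temperature with 500 nM biotin-H3K9 peptide and 20 µM SAM. Monomethyl-H3K9 detected by AlphaScreen using anti-H3K9me1 antibody.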
HP1b binding inh: HTS for Inhibitors of HP1-beta Chromodomain Interactions with Methylated Histone Tails; Chromobox protein homolog 1 (Homo sapiens), P83916; AlphaScreen HP1-beta / biotin-H3K9me3 peptide binding; Potency, µM (series often up to 114 µM), for inactives: top-dose activity change, negative = inhibition, usual class: inhibitors; actives 0.56% (n = 390,000); further: nearly all actives have a fitted effect of over 70% in size
Target sequence (P83916 whole entry, looked up): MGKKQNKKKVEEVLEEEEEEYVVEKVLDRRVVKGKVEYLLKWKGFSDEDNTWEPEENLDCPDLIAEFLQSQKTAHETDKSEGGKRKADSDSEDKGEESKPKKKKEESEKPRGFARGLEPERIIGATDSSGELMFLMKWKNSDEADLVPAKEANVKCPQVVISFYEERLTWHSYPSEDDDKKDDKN
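AlphaScreen: HP1-beta (50 nM) preformed 30 min with biotin-H3(1-18)K9me3 peptide (50 nM) in PBS pH 7.4, 0.01% Tween-20. Compound added for 30 min at RT, then streptavidin donor/nickel chelate acceptor beads (10 ug/mL) for 30 min.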
BAZ2B inh: qHTS Assay for Inhibitors of BAZ2B; AlphaScreen BAZ2B-H3K14Ac peptide displacement; Potency, µM (top dose mostly 114 µM), for inactives: top-dose activity change, negative = inhibition, actives largely listed as inhibitors; actives 4.4% (n = 360,000); AID 504333, 2011; further: on the % scale 0 is the no-effect control and ±100 the full control effect; nearly all actives have a fitted effect of over 60% in size
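Inhibition is scored as reduced AlphaScreen emission. The BAZ2B/b-H3(5-23)K14Ac complex (50 nM each) in PBS pH 7.4, 0.01% Tween-20 meets compound (up to 110 uM) for 30 min at RT before bead addition.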
Sfp PPTase inh: qHTS Assay for Inhibitors of Bacillus subtilis Sfp phosphopantetheinyl transferase (PPTase). 4'-phosphopantetheinyl transferase ffp (Bacillus subtilis), Q9F4F7. Biochemical Sfp PPTase activity, qHTS. Potency, µM, for inactives: largest response in the series, negative = inhibition, most hits filed as inhibitors. actives 3.5% (n = 310,000). AID 1490, 2009;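 further: the enzyme is Sfp with the accession as filed and its product quenches rhodamine fluorescence; 0% = enzyme reaction without inhibitor and -100% = no enzyme wells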
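Compounds were incubated with enzyme (final 15 nM) for 15 min at room temperature before substrate addition started the reaction. Fluorescence at 525 nm excitation, 598 nm emission was recorded immediately and after 30 minutes.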
* = called active by the depositor; ? = inconclusive; nt = no result given; [ ] = dose if it differs, or a comment. The call rests on the fitted dose curve; in most records, active means well fitted curve in the direction sought with a large enough effect; inconclusive means small, poorly fitted or top-dose-only effect, or another doubt; inactive means no such curve, though single readings can be large; an effect the other way counts as inactive or inconclusive. Potency means the concentration at half of the fitted maximal effect.

SMILES | JMJD2A Tudor inh | L3MBTL1 block | G9a inh | HP1b binding inh | BAZ2B inh | Sfp PPTase inh
CC(Sc1nc2ccccc2o1)C(=O)O (centres undefined) | 0.7% | 1.7% | 50.1µM* | 37.4% | -7.1% | 12.7%
Cc1ccsc1/C=N/Nc1ccc(F)cc1F | -33.6% | nt | 1.26µM* | -29.5% | ? | -1.9%
CC1CCC(C(C)C)C(O)C1 (centres undefined) | nt | nt | 30.5%[59 µM] | nt | nt | 13.6%
COCCNC(=O)c1ccc2c(=O)n(Cc3ccco3)c(SCC(=O)Nc3ccc(OC)cc3OC)nc2c1 | 56.2µM* | nt | 25.1% | 13.0% | 3.9% | -1.6%
CCOC(=O)c1c(S(=O)(=O)N2CCC(C(=O)N3CCN(c4cccc(C)c4C)CC3)CC2)c(C)n(C)c1C | ? | nt | 3.7%[59 µM] | -10.9% | ? | nt
Cc1ccc(C(=O)NCC(c2ccc3c(c2)OCO3)N2CCN(c3ccc(F)cc3)CC2)cc1 (centres undefined) | ? | nt | ? | -10.9%[57 µM] | -10.3% | nt
C#CCOCCOCCOCCNc1nc(N2CCN(C(=O)CCCCCCCCCCNC(=O)[C@H](CCCCN)n3cc(CCO)nn3)CC2)nc(N2CCN(C(=O)CCCCCCCCCCNC(=O)[C@H](CCCCN)n3cc(C[C@@H](C)CC)nn3)CC2)n1 | 22.4µM* | -11.0% | 13.6%[2.33 µM] | 50.1µM* | ? | nt
O=C(c1cc(C2CC2)on1)N1CCCC(N2CCN(c3cccc(C(F)(F)F)c3)CC2)C1 (centres undefined) | -25.8% | nt | 79.4µM* | 8.3%[57 µM] | -34.5% | 6.3%
CC(C)n1c(=S)[nH]c2ccccc2c1=O | -7.1% | 47.2% | -28.3%[12.7 µM] | -10.6% | 19.9% | -11.9%
O=C(NCc1ccc(Cl)cc1)c1cnccn1 | 15.5% | -2.8% | 36.2% | 21.9% | -7.7% | 13.1%
Cc1cccc(C)c1NC(=O)CCS(=O)(=O)c1ccc2c(c1)n(C)c(=O)c(=O)n2C | -13.1% | nt | -0.3%[59 µM] | 73.5% | ? | nt
CCOC(=O)c1sc2ccccc2c1S(=O)(=O)N1CCN(c2cccc(C)c2)C(C)C1 (centres undefined) | -21.0% | nt | 0.1%[59 µM] | 27.3% | ? | nt
CCCCn1c(C)cc2c(c1=O)C1O[C@](CCCC)(Cc3cc(C#N)ccc31)O2 | nt | nt | nt | nt | -2.4%[22.9 µM] | 1.5%
CC1CCN(C(=O)CCc2ccc(Oc3cc([N+](=O)[O-])cc([N+](=O)[O-])c3)cc2)CC1 | 12.6µM* | ? | ? | 44.7µM* | 28.2µM* | ?
CCn1c(/C=C/c2ccc(O)cc2)nc2ccccc2c1=O | -8.6% | -6.5% | 31.3%[59 µM] | 33.0% | -14.5% | -5.8%
Cc1ccc2cccc(NC(=O)c3ccc(-c4cccc(Cl)c4Cl)o3)c2n1 | -3.0% | nt | 1.1%[59 µM] | 27.5% | -11.1% | nt
Cc1nc(SCC(=O)NCc2ccco2)nc(C)c1C | -10.5% | -3.7% | ? | 24.0% | 0.1% | 50.1µM*
CCOc1ccc2nc(NC(=O)CN3C(=O)NC4(CCCC4)C3=O)sc2c1 | -23.4% | -0.5% | 50.1µM* | -1.1% | -2.1% | nt
Cc1ccc(NC(=O)Cn2c(O)c(N=NC(N)=O)c3ccccc32)cc1 | -9.2% | nt | 2.7% | 12.4% | -22.0% | 8.3%
CCc1ccc(NC(=O)Cn2c(=O)c3cc(Cl)ccc3n3nncc23)cc1 | -22.5% | nt | 46.1%[59 µM] | 42.0% | 0.9% | nt
CC1CCN(C(=O)CSc2nnc(NC(=O)Nc3ccccc3)s2)CC1 | -22.1% | nt | 12.6µM* | 54.9% | -3.4% | nt
COc1ccc(-c2nnc3n2-c2ccccc2SC3)cc1OC | -22.9% | 3.5% | ? | 45.1% | ? | 79.4µM*
COc1ccc(C)cc1NC(=O)Cn1nc(N2CCN(c3ccccc3OC)CC2)ccc1=O | ? | nt | 1.7%[59 µM] | 0.6% | ? | nt
Cc1c(CCNC(=O)c2ccc(C(C)(C)C)cc2)sc2nc(-c3ccc(F)cc3)nn12 | -22.1% | nt | 1.1%[59 µM] | 44.8% | -0.6% | nt
O=C1CC(SC2=NCCS2)C(=O)N1c1ccc(Cl)cc1 (centres undefined) | 4.5% | 1.5% | -17.2%[59 µM] | 42.8% | 9.1% | 3.8%
SMILES | JMJD2A Tudor inh | L3MBTL1 block | G9a inh | HP1b binding inh | BAZ2B inh | Sfp PPTase inh
CCOC(=O)c1c(N)sc2c1CCC(CC)C2 (centres undefined) | -33.0% | nt | 11.2µM* | ? | -29.0% | -16.7%
Cn1cc(Cl)c(-c2n[nH]c(=S)n2C2CCCCC2)n1 | 4.47µM* | nt | ? | 16.6% | -19.0% | 24.5%
Cc1ccc(Cl)cc1Nc1nc(-c2sc(NC(=O)c3cccc(Cl)c3)nc2C)cs1 | nt | -0.9% | 31.6µM* | nt | ? | -0.6%
Nc1ccccc1C(=O)N(Cc1ccccc1)Cc1ccccc1 | -4.7% | -11.2% | 12.5%[59 µM] | 14.6% | -0.5% | 27.0%
Cc1ccc(Nc2nc(C)cc(C)n2)c(Br)c1 | 45.4% | 18.7% | 33.4% | 74.9% | 23.1% | 1.3%
OCCN1CCN(C(c2ccc(Cl)cc2Cl)c2sc3nc(-c4ccco4)nn3c2O)CC1 (centres undefined) | -14.9% | nt | ? | 27.5% | -17.8% | nt
COc1ccccc1NC(=O)CSc1nnnn1-c1ccccc1F | -9.0% | -0.7%[2.29 µM] | -7.0%[0.501 µM] | -8.8% | 8.4% | 39.8µM*
COc1cccc(-n2c(CCn3nc(C)c([N+](=O)[O-])c3C)n[nH]c2=S)c1 | 11.2µM* | -0.2% | 25.1µM* | ? | 6.8% | 13.1%
CCCCCCCCCCCCCCC(C(=O)OC)C(O)(CC(=O)OC)C(=O)OC (centres undefined) | nt | nt | nt | nt | nt | 5.5%
O=C(CCC1N=C2c3ccccc3N=C(SCc3ccc(F)cc3)N2C1=O)NCc1ccc(F)cc1 (centres undefined) | -19.3% | nt | 0.3%[59 µM] | 19.3% | 0.3% | nt
CCc1sc(C(=O)Nc2nc(C)cs2)cc1C | 1.4% | nt | 19.8% | 35.8% | -9.5% | 7.3%
COc1ccc(C(=O)NCc2n[nH]c(=S)n2-c2ccccc2)cc1OC | 6.31µM* | nt | ? | 11.3% | -0.4% | 56.2µM*
CN1CCN(NC(=O)CN2C(=O)/C(=C/c3ccccc3F)SC2=S)CC1 | nt | -1.1% | 50.1µM* | nt | ? | -28.5%
O=S(=O)(c1ccc(=S)[nH]c1)N1CCCCC1 | -2.7% | 0.9% | 0.794µM* | 31.1% | -2.6% | nt
